# Assay results from PubChem BioAssay (Tox21).
# Values joined by “and” are separate entries in the source; they are usually repeats but may differ in a detail not shown here. Identical values can stand only once. Results filed as inconclusive are left out. Values without a mark were called inactive. Calls come from the whole dose curve; as a rule, active = well fitted activation curve with a large enough effect in the repeat runs; inconclusive = weak or mixed curves; inactive = no such curve, though single readings can be large or run the other way.
# Target: Nuclear receptor subfamily 1 group I member 2 (Rattus norvegicus) (UniProt Q9R1A7)
# Sequence (Q9R1A7 whole entry, looked up): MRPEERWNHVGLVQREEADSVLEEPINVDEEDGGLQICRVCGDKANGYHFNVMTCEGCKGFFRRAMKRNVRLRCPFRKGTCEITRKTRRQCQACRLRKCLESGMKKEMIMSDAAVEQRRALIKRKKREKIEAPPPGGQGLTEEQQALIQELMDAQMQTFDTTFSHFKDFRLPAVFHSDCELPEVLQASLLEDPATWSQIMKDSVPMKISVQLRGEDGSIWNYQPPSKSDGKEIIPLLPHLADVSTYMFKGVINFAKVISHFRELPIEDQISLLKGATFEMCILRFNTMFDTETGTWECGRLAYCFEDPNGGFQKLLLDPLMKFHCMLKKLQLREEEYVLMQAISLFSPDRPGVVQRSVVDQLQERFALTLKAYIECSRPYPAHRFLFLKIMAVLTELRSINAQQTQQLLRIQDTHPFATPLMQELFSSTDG
# Assay: Rat pregnane X receptor (rPXR) activation by small molecules, qHTS assay (AID 1346983); note: nearly all actives have a fitted effect of over 20% in size
# Settings: rPXR luciferase reporter cells, One-Glo luminescence, 24 h; max activation: active compounds read high
# From the text: National Center for Advancing Translational Sciences [NCATS] NIH Chemical Genomics Center [NCGC] U.S. Environmental Protection Agency [EPA] National Institutes of Environmental Health Sciences [NIEHS] National Toxicology Program [NTP] Assay overview: The Pregnane X receptor (PXR), a ligand activated nuclear receptor plays a critical role in the regulation of genes involved in drug metabolism and transporters. PXR binds xenobiotics and when compounds interact with PXR produces enhanced expression of CYP3A genes. In humans PXR activation and CYP3A4 induction can be problematic due to their interactions with co-medicated drugs and decrease their efficacy or increase their own metabolism. However, there are known species-specific differences with regard to PXR activation that should be taken into account when animal PXR data are extrapolated to humans. A cell based rat PXR (rPXR) assay (developed by Puracyp, Inc., CA) was used to assess the activation of rPXR.
# Assay Protocol Summary: rPXR cells were dispensed at 2,000 per well in 5uL of assay medium into white, solid-bottom 1536-well plates using a Multidrop Combi dispenser (Thermo Scientific). The assay plates were incubated at 37 C for 5hr before transferring 23 nL of test compounds dissolved in DMSO and positive control via Pintool station (Wako). The assay plates were incubated at 37 C for 24 hr. Then 5ul One-Glo assay reagent (Promega) was added to each plate by a Flying Reagent Dispenser (FRD, Aurora Discovery) and following 30 min incubation at room temperature, luciferase activity was quantified on a ViewLux plate reader (Perkin Elmer).
# % is set by controls: 0 for no effect and ±100 for the full control effect.
row,SMILES,max activation
1,CCC1(C)CC(=O)NC(=O)C1,0.0054%
2,CO[C@H]1[C@@H](O)C[C@H](O[C@H]2[C@@H](O)C[C@H](O[C@H]3[C@@H](O)C[C@H](O[C@H]4CC[C@@]5(C)[C@H](CC[C@@H]6[C@@H]5C[C@@H](O)[C@]5(C)[C@@H](C7=CC(=O)OC7)CC[C@]65O)C4)O[C@@H]3C)O[C@@H]2C)O[C@@H]1C,-4.43%
3,CCC/C=C/C=C/C(=O)O[C@H]1/C(=C/C(=O)OC)C[C@H]2C[C@H]([C@@H](C)O)OC(=O)C[C@H](O)C[C@@H]3C[C@H](OC(C)=O)C(C)(C)[C@](O)(C[C@@H]4C/C(=C/C(=O)OC)C[C@H](/C=C/C(C)(C)[C@]1(O)O2)O4)O3,2.43%
4,O=C1CCCCC1CN1CCCCC1 (stereo not given),-4.76%
5,CCC(C)(S(=O)(=O)CC)S(=O)(=O)CC,-2.56%
6,C[C@]12CCC(=O)C=C1C=C[C@@H]1[C@@H]2CC[C@@]2(C)[C@H]1CC[C@@]2(O)CCC(=O)O,4.24%
7,CN(C)[C@H](Cc1ccccc1)c1ccccc1,0.224%
8,NC1=NC(=O)N2CC12 (stereo not given),-1.23%
9,C#CC(C)(O)CC (stereo not given),-2.56%
10,CC(=O)Oc1ccc2c3c1O[C@H]1[C@@H](OC(C)=O)C=C[C@H]4[C@@H](C2)N(C)CC[C@@]341,0.899%
11,CCC1C(C)=NN=C(c2ccc(OC)c(OC)c2)c2cc(OC)c(OC)cc21 (stereo not given),-0.64%
12,C=CCC1(C(C)CCC)C(=O)N=C(S)NC1=O (stereo not given),-2.22%
13,C[C@]12C[C@H]3S[C@H]3C[C@@H]1CC[C@@H]1[C@@H]2CC[C@]2(C)[C@@H](O)CC[C@@H]12,11.2%
14,C=CCN(C1=NCCN1)c1c(Cl)cccc1Cl,-3.97%
15,CCCCCN(C)CCC(O)(P(=O)(O)O)P(=O)(O)O,-1.96%
16,c1cc2c(c(NC3=NCCN3)c1)CCCC2,-5.45%
17,O=C1CN(O)C(c2ccccc2)=c2cc(Cl)ccc2=N1,-6.23%
18,O=C(CCl)c1ccc(Oc2ccc(C(=O)CCl)cc2)cc1,7.38%
19,Cc1nnc2n1-c1ccc(Cl)cc1C(c1ccccc1Cl)=NC2,3.04%
20,C[N+]1(C)[C@@H]2CC[C@H]1CC(OC(=O)c1c[nH]c3ccccc13)C2 (stereo not given in full),-3.92%

row,SMILES,max activation
1,CC(=O)OC1CN2CCC1CC2 (stereo not given),-0.436%
2,CCN(CC)C(=O)N[C@H]1C[C@@H]2c3cccc4[nH]cc(c34)C[C@H]2N(C)C1,-1.74%
3,C[C@@H](Cc1ccccc1)N(C)C,-2.61%
4,O=C1C=C2C=C[C@@H]3C[C@@]2(O1)[C@H]1CCCCN31,-20.5%
5,C[C@]12CC[C@H]3[C@@H](CCC4=CC(=O)CC[C@@]43C)[C@@H]1CC[C@H]2O,-0.613%
6,Cc1cc(C)cc(C(=O)OC2C[C@H]3CC[C@@H](C2)N3C)c1 (stereo not given in full),-1.64%
7,C[C@H]1CC[C@]2(NC1)O[C@H]1C[C@H]3[C@@H]4CC[C@H]5C[C@@H](O[C@@H]6O[C@H](CO)[C@H](O[C@@H]7O[C@H](CO)[C@@H](O)[C@H](O[C@@H]8OC[C@@H](O)[C@H](O)[C@H]8O)[C@H]7O[C@@H]7O[C@H](CO)[C@@H](O)[C@H](O)[C@H]7O)[C@H](O)[C@H]6O)CC[C@]5(C)[C@H]4CC[C@]3(C)[C@H]1[C@@H]2C,-24.3%
8,COc1ccc2c3c1O[C@H]1C(=O)CC[C@H]4[C@@H](C2)N(C)CC[C@]314,-2.81%
9,C[N+]1([O-])[C@@H]2CC(OC(=O)[C@H](CO)c3ccccc3)C[C@H]1[C@@H]1O[C@@H]12 (stereo not given in full),6.47% and -0.453%
10,COC1=CC=C2[C@H]3Cc4ccc(OC)c5c4[C@@]2(CCN3C)[C@H]1O5,-7.33%
11,CN[C@H]1C[C@@H](N)[C@H](O)[C@@H](O[C@@H]2O[C@H](CO)[C@H](O)[C@@H]3OC4(O[C@H]23)O[C@H](C(N)CO)[C@H](O)[C@H](O)[C@H]4O)[C@@H]1O (stereo not given in full),-3.01%
12,O[C@H]1[C@H]2[C@H](O)CCCN2C[C@H]1O,-2.82%
13,NCC(O)c1cccc(O)c1 (stereo not given),-2.06%
14,CC(Cc1ccccc1)NC=O (stereo not given),0.0916%
15,CCCCNCC(O)c1ccc(O)cc1 (stereo not given),-0.163%
16,Oc1cc[c]([Hg][Cl])cc1,-21.4%
17,CCCC(=O)OC(C(Cl)(Cl)Cl)P(=O)(OC)OC (stereo not given),0.574%
18,CC[N+](C)(CC)CCOC(=O)C(O)(c1ccccc1)c1ccccc1,-2.16%
19,CC(C)C[C@H](CN)CC(=O)O,-2.72%
20,[S]=[Sb](=[S])[S][Sb](=[S])=[S],-0.774%
